Compound activity (PubChem BioAssay)
Marburg entry – blocks Marburg virus binding or cell entry. Marburg virus pseudotype entry/binding inhibition, cell-based. Potency, µM (titrated, usually from 49.2 µM), inactives show at the top dose activity change, negative = inhibition, hits mostly inhibitors. actives 6.5% (n = 18,000)
Lassa entry – inhibitors of Lassa virus binding or entry into cells; Lassa virus pseudotyped entry inhibition, cell-based qHTS; Potency, µM (highest dose often 49.2 µM), inactives show top-dose activity change, negative = inhibition, actives largely listed as inhibitors; actives 4.1% (n = 18,000)
The depositor's hits bear a star; ? = inconclusive; . = no result shown; ! = not confirmed by another sample; [ ] = remark or other dose. This is a sample that favours compounds with a hit; in the whole collection about 8% have one here. Calls come from the whole dose curve; tested in HEK293 cells. % is set by controls: 0 for no effect and ±100 for the full control effect; potency is the fitted concentration of half-maximal effect.

SMILES	Marburg entry	Lassa entry
COc1ccccc1CNC(=O)c1ccc(Br)o1	7%	-13%
Cc1ncc[nH]1	-5%	-10%
CCOc1cc(N)c(Cl)cc1C(=O)NCC1CN(Cc2ccc(F)cc2)CCO1 (configuration not stated)	11%	-1%
Clc1ccc(-c2nn3ncccc3c2-c2ccnc(Nc3ccccc3)n2)cc1	6.3µM*	.
COc1cc(CCN)ccc1O	2%	-1%
CC(C)n1cnc2c(NCc3ccccc3)nc(NCCCO)nc21	23%	25%
CCCCCC(=O)/C=C/C=C\C/C=C\C/C=C\CCCC(=O)O	5%	2%
CC[C@]1(O)CC(O[C@@H]2CC(N(C)C)C(O)C(C)O2)c2c(cc3c(c2O)C(=O)c2c(O)ccc(O)c2C3=O)C1C(=O)OC (some centres not stated)	?	-3%
Cc1cc(C(=O)NCC2CCC3(CCN(Cc4cc(F)ccc4F)CC3)O2)n(C)n1 (configuration not stated)	-18%	-13%
CNc1ncncc1-c1ccccc1OC	1%	11%
COc1ccccc1CNc1ncnc2ccc(-c3ccccc3CN(C)C)cc12	20µM*	-6%
Cc1ccc(O)cc1Nc1ccnc2cc(-c3ccccn3)ccc12	14µM*	?
N#Cc1ccccc1OCc1cn(CC(=O)c2ccc(O)cc2)nn1	103%	-3%
CCCCCCCC/C=C\CCCCCCCC(=O)NCCCC(=O)O	-1%	-9%
COc1ccccc1CNCCCCCCNCCCCCCCCNCCCCCCNCc1ccccc1OC	7.9µM*	?
COc1ccc(NC(=O)c2ccc(-c3ccc(-c4noc(C)n4)cc3C)cc2)cc1N1CCN(C)CC1	6.3µM*	16µM*
C=C1C2CC[C@@]3(C)C(c4ccoc4)OC(=O)C[C@@]13OC1CC(OC(C)=O)C(C)(C)C(CC(=O)OC)[C@@]12C (some centres not stated)	13µM*	?
O=C(Cc1ccc(Cl)c(Cl)c1)N1CCCCC1CN1CCCC1 (configuration not stated)	7.9µM*	?
Clc1ccccc1C(c1ccccc1)(c1ccccc1)n1ccnc1	11µM*	13µM*
CCC1(c2ccccc2)C(=O)N(COC)C(=O)N(COC)C1=O	25%	-9%
COC(=O)C1=C(C)NC(C)=C([N+](=O)[O-])C1c1ccccc1C(F)(F)F (configuration not stated)	-27%	-29%
CN1CCN2c3ncccc3Cc3ccccc3C2C1 (configuration not stated)	?	1%
CNc1nc(Cl)nc2c1ncn2CC(COC(=O)C(C)(C)C)COC(=O)C(C)(C)C	2%	-23%
O=S(=O)(NCc1nc(N2CCCC2)c2cc(Cl)ccc2n1)c1ccccc1OC(F)(F)F	?	-7%
CC(=O)OC1CC[C@]2(C)C(CCC3C2CC[C@]2(C)C(C4=CC(=O)OC4)C(OC(C)=O)CC32O)C1 (some centres not stated)	0.71µM*	1.4µM*
SMILES	Marburg entry	Lassa entry
CN1CCc2cc(O)cc3c2C1Cc1ccc(O)c(O)c1-3 (configuration not stated)	?	-12%
CCOC(=O)NN=C1C[C@@H](O)[C@@H](O)[C@@H]2[C@H]3C(=O)N([C@@H](C)c4ccccc4)C(=O)[C@@H]3CC[C@H]12	10%[8.59 µM]	0%[8.59 µM]
CCC(=O)N[C@@H]1c2ccccc2C2(CCN(Cc3ccccn3)CC2)[C@H]1OC	9%	-4%
CN1CCN(C2CN(Cc3ccccc3)S(=O)(=O)C2)CC1 (configuration not stated)	21%	13%
CC1(C)OC2CC3C4CC(F)C5=CC(=O)C=C[C@@]5(C)[C@@]4(F)C(O)C[C@@]3(C)[C@]2(C(=O)CO)O1 (some centres not stated)	4%	-5%
CN(C)c1nc(NC2CCC(NC(=O)c3ccc(F)c(F)c3)CC2)nc2ccccc12 (configuration not stated)	2.8µM*	16µM*
CC(=C(CCOP(=O)(O)O)SC(=O)c1ccccc1)N(C=O)Cc1cnc(C)nc1N	27%	-4%
COc1cc(/C=C/C(=O)O)ccc1O	8%	-12%
Cc1cc(C)c2c(CN3CCCCCCC3)cc(=O)oc2c1	26%	4%
Cc1cc(/C=C/c2ccc3cc(N(C)C)ccc3[n+]2C)c(C)n1-c1ccccc1	?	10µM*
CCCCC[C@H](O)/C=C/[C@H]1C=CC(=O)[C@@H]1C/C=C\CCCC(=O)O	16%	-9%
CN(Cc1ccccc1)Cc1cc(=O)oc2ccccc12	-2%	91%
N#CCCN(CC#Cc1ccccc1)OCc1ccccc1	21%[8.59 µM]	-22%[8.59 µM]
Cc1ccc(C(=O)N(Cc2cc3cccc(C)c3nc2N(C)C)CC2CCCO2)cc1 (configuration not stated)	7%	-5%
COCOc1cc(OC)ccc1C(=O)C=Cc1ccc2c(c1)OCO2	?	-30%[8.59 µM]
Cc1oc(-c2cccc(NC(=O)c3ccccn3)c2)nc1CNC(=O)c1ccc(C(F)(F)F)cc1	16%	-9%
COCOc1ccc(Br)cc1C(=O)[C@@H]1O[C@@H]1c1cccc(OC)c1	-17%[8.59 µM]	12%[8.59 µM]
CC(C)(C)c1ccc(S(=O)(=O)N[C@H]2CC[C@@H](n3cc(C(=O)N4CCCC4)nn3)CC2)cc1	7%	-7%
CC(=O)OC1CC(OC2C(O)CC(OC3C(O)CC(OC4CCC5(C)C(CCC6C5CC(O)C5(C)C(C7=CC(=O)OC7)CCC65O)C4)OC3C)OC2C)OC(C)C1OC1OC(CO)C(O)C(O)C1O (configuration not stated)	0.28µM*	0.32µM*
CNC[C@H](O)c1ccc(O)c(O)c1	7.9µM*!	?
CCC1CN2CCC1CC2C(O)c1ccnc2ccc(OC)cc12 (configuration not stated)	20µM*	?
COc1ccc(NC(=O)C[C@H]2C(=O)N(c3ccccc3)C[C@@H]2C)cc1	?	10%
Cc1cc(-c2ccccc2)nnc1NCCN1CCOCC1	-11%	-5%
COC(=O)c1c(C)cc(OC(=O)c2c(C)cc(O)c(C=O)c2O)c(C)c1O	?	7.9µM*
COc1cc2nc(N(C)C)c(CNCCc3c[nH]c4ccccc34)cc2c(OC)c1OC	-12%	-3%
CN=C(N)NCCC[C@H](N)C(=O)O	-15%	-2%
